The target in one assay is T1, ELK1 (Homo sapiens, UniProt P19419 1-428).
T1 sequence: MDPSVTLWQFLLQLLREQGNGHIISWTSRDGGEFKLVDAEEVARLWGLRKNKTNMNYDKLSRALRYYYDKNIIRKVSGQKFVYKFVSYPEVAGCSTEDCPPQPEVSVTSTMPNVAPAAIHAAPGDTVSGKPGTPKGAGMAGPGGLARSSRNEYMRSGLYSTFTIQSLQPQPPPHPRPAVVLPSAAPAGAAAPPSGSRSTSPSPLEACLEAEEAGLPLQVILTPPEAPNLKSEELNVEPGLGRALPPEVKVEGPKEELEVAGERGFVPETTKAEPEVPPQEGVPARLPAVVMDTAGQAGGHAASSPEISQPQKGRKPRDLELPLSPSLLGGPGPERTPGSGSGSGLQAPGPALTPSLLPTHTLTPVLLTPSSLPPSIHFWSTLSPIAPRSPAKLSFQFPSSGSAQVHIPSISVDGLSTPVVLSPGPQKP
Description: DAPPL (digital affinity profiling via proximity ligation, sequencing); 10 mM Tris-HCl pH 7.5, 50 mM NaCl, 1 mM DTT, 4% glycerol, room temperature, 30 min; GST-TFs on glutathione beads, 16-mer random dsDNA library, 0.1% formaldehyde crosslink after washing; high values mean tight binding. The following applies: protein: recombinant; tags: N-terminal GST; dsDNA, one strand shown. A digest of the protocol:
(§1)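 Pools were built from human transcription factors expressed in yeast as GST fusions, captured on glutathione beads and DNA-barcoded, along with a tag-only sample. Incubation with 200 nmole of a 16-mer random double-stranded DNA library lasted 30 min at room temperature in Tris/NaCl/DTT/glycerol buffer, and was followed by washing, 0.1% formaldehyde crosslinking, proximity ligation, PCR amplification and Illumina NextSeq500 sequencing. Binding signal is the quotient of each hexamer's read frequency for a factor and its frequency for the tag-only sample.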
Turning to CGCCGC, the binding signal was 1.1 fold enrichment (6-mer frequency, TF over GST control). Take CTGTCA: the binding signal is 1.11 fold enrichment (6-mer frequency, TF over GST control). The same measure, in the same setting: the figure for GCCGAC is 1.23 fold enrichment (6-mer frequency, TF over GST control); for GCACAA it is 1.13 fold enrichment (6-mer frequency, TF over GST control). Same read-out and setting: the figure for ACATGT is 1.14 fold enrichment (6-mer frequency, TF over GST control). Turning to CTGGTC, the binding signal was 1.23 fold enrichment (6-mer frequency, TF over GST control). On to CCAAAC, for which the binding signal was 1.13 fold enrichment (6-mer frequency, TF over GST control). On to ACAGGA, for which the binding signal was 1.08 fold enrichment (6-mer frequency, TF over GST control). Same read-out and setting: the figure for AGTGGC is 1.19 fold enrichment (6-mer frequency, TF over GST control); for ACAAAC it is 1.15 fold enrichment (6-mer frequency, TF over GST control). The same measure, in the same setting: then CACACG, with 1.11 fold enrichment (6-mer frequency, TF over GST control).

Regarding CCCATC, the binding signal was 1.18 fold enrichment (6-mer frequency, TF over GST control). On the same count and under the same terms, then CCGGTT, with 2.1 fold enrichment (6-mer frequency, TF over GST control). Same read-out and setting: then CAAATG, with 1.16 fold enrichment (6-mer frequency, TF over GST control). The same measure, in the same setting: then CCGGTA, with 1.51 fold enrichment (6-mer frequency, TF over GST control); and CATCAC, with 1.1 fold enrichment (6-mer frequency, TF over GST control). CTGTGC: the binding signal was 1.18 fold enrichment (6-mer frequency, TF over GST control).

As for GAAGCG, the binding signal is 1.24 fold enrichment (6-mer frequency, TF over GST control). For the sequence CAATGC, the binding signal was 1.23 fold enrichment (6-mer frequency, TF over GST control). Same read-out and setting: the figure for GTCACA is 1.1 fold enrichment (6-mer frequency, TF over GST control).

The target in the next assay is T2, GABPA (Homo sapiens, UniProt Q06546 1-454).
T2 sequence: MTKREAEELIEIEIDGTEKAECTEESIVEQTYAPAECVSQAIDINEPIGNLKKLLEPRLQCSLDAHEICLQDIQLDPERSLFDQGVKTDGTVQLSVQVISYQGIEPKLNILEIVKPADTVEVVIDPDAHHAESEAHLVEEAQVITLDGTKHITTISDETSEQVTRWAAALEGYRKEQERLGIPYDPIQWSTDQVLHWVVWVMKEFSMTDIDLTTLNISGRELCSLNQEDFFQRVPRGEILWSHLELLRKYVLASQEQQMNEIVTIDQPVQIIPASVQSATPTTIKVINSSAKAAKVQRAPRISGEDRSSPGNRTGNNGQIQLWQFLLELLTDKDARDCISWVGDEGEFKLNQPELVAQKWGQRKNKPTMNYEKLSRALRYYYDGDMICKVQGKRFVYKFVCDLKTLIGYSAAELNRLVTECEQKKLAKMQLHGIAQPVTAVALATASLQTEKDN
The assay is described as above. The following applies: protein: recombinant; tags: N-terminal GST; dsDNA, one strand shown. A digest of the protocol:
as §1
Turning to CGGATG, the binding signal is 1.49 fold enrichment (6-mer frequency, TF over GST control). The same measure, in the same setting: the figure for CCATAC is 1.16 fold enrichment (6-mer frequency, TF over GST control). Same read-out and setting: the figure for AACAGG is 1.13 fold enrichment (6-mer frequency, TF over GST control); for GTAACA it is 1.05 fold enrichment (6-mer frequency, TF over GST control); for GCGCCT it is 1.11 fold enrichment (6-mer frequency, TF over GST control). Same read-out and setting: the figure for TGTCCG is 1.48 fold enrichment (6-mer frequency, TF over GST control); for GCACAT it is 1.16 fold enrichment (6-mer frequency, TF over GST control); for CGGCAT it is 1.07 fold enrichment (6-mer frequency, TF over GST control). Consider CACTCA, for which the binding signal is 1.25 fold enrichment (6-mer frequency, TF over GST control). For GTATGC, the binding signal is 1.17 fold enrichment (6-mer frequency, TF over GST control). CACAAT: the binding signal is 1.12 fold enrichment (6-mer frequency, TF over GST control). In the case of CGACCG, the binding signal was 1.21 fold enrichment (6-mer frequency, TF over GST control). On the same count and under the same terms, the figure for CCGCCC is 1.27 fold enrichment (6-mer frequency, TF over GST control).

Turning to GATGTC, the binding signal was 1.24 fold enrichment (6-mer frequency, TF over GST control). As for CCACCC, the binding signal is 1.28 fold enrichment (6-mer frequency, TF over GST control). The same measure, in the same setting: the figure for TTGGCC is 1.23 fold enrichment (6-mer frequency, TF over GST control); for GTACCT it is 1.26 fold enrichment (6-mer frequency, TF over GST control); for GATGCG it is 1.16 fold enrichment (6-mer frequency, TF over GST control). Still for that read-out and setting: the figure for CATGGT is 1.29 fold enrichment (6-mer frequency, TF over GST control). Take CGCCGC: the binding signal was 1.19 fold enrichment (6-mer frequency, TF over GST control). Same read-out and setting: then CTGTCA, with 1.2 fold enrichment (6-mer frequency, TF over GST control); and GCCGAC, with 1.21 fold enrichment (6-mer frequency, TF over GST control). Still for that read-out and setting: then GCACAA, with 1.09 fold enrichment (6-mer frequency, TF over GST control). With ACATGT, the binding signal was 1.05 fold enrichment (6-mer frequency, TF over GST control). On to CTGGTC, for which the binding signal was 1.25 fold enrichment (6-mer frequency, TF over GST control). Regarding CCAAAC, the binding signal is 1.15 fold enrichment (6-mer frequency, TF over GST control). Turning to ACAGGA, the binding signal was 1.13 fold enrichment (6-mer frequency, TF over GST control).

As to AGTGGC, the binding signal is 1.2 fold enrichment (6-mer frequency, TF over GST control). Same read-out and setting: then ACAAAC, with 1.14 fold enrichment (6-mer frequency, TF over GST control); and CACACG, with 1.23 fold enrichment (6-mer frequency, TF over GST control).

Regarding CCCATC, the binding signal was 1.17 fold enrichment (6-mer frequency, TF over GST control). On the same count and under the same terms, the figure for CCGGTT is 1.89 fold enrichment (6-mer frequency, TF over GST control); for CAAATG it is 1.08 fold enrichment (6-mer frequency, TF over GST control); for CCGGTA it is 1.46 fold enrichment (6-mer frequency, TF over GST control). CATCAC: the binding signal was 1.18 fold enrichment (6-mer frequency, TF over GST control).

Consider CTGTGC, for which the binding signal was 1.12 fold enrichment (6-mer frequency, TF over GST control). GAAGCG: the binding signal was 1.27 fold enrichment (6-mer frequency, TF over GST control). On to CAATGC, for which the binding signal was 1.21 fold enrichment (6-mer frequency, TF over GST control). Still for that read-out and setting: the figure for GTCACA is 1.12 fold enrichment (6-mer frequency, TF over GST control).
